# U2OS ROS induce = inducers of reactive oxygen species in cancer cells. U2OS ROS induction, H2DCF-DA fluorescence. ROS induction (% of piperlongumine), % at 10 µM. 2% of 46,000 active. AID 624156; in the data active = ROS induction above about 79%, passing the limit was not always enough
# Hits are given with their value; 0 = inactive. Only a selection was taken, and hits are over-represented in it overall.
SMILES,U2OS ROS induce
COC(=O)C1=NNC(C(=O)OC(C)(C)C)C1c1ccccc1 (stereo unspecified),0
C[C@H](CO)N1C[C@H](C)[C@H](CN(C)S(=O)(=O)c2cn(C)cn2)Oc2ncc(C#Cc3ccc(C(F)(F)F)cc3)cc2C1=O,0
COc1cc2c(cc1OC)CN(C(=O)[C@H]1[C@@H]3C(=O)O[C@@H](c4ccccc4)[C@@H](c4ccccc4)N3[C@@H](c3ccc(OCCO)cc3)[C@]13C(=O)Nc1ccc(C#CC4(O)CCCCCC4)cc13)CC2,0
O=C(c1cccc(N2C(=O)c3ccccc3C2=O)c1)N1CCCCC1,0
Cc1ccccc1CNC(=O)c1c(C)nc2ccccn2c1=O,0
Cc1ccc(-c2nn3c(C)nnc3c3ccccc23)cc1S(=O)(=O)NCc1ccco1,125.0
CCc1cccc(NC(=O)C2CCN(c3nn4c(=O)cc(C)nc4s3)CC2)c1,0
COCCCNC(=O)[C@@]1(Cc2ccccc2CN=[N+]=[N-])N=C(c2ccc(OCCCO)cc2)O[C@H]1c1ccccc1,0
O=c1oc2ccccc2n1CCn1c2ccccc2c2nc3ccccc3nc21,0
CCCNC(=O)c1ccc(-n2c(=S)[nH]c3ccccc3c2=O)cc1,0
Fc1nc(Nc2ccccc2)c2c(c1Cl)Oc1ccccc1O2,0
CCOC(=O)c1sc2nc(SCC(=O)c3ccc(Br)cc3)n(N)c(=O)c2c1C,0
O=C(c1ccco1)N1CCN(Cc2ccc3c(c2)OCO3)CC1,0
C=C(C)C(=O)O[C@H]1CC(=C)C2C[C@H](O)[C@](O)(CO)C2[C@H]2OC(=O)C(=C)[C@H]12 (stereo partly specified),186.0
CCc1ccc(Sc2cc(C(=O)NCC3CCCO3)c3ccccc3n2)cc1 (stereo unspecified),0
Nn1c(Cc2ccccc2)nc2sc3c(c2c1=O)CCCC3,0
C[C@H](CO)N1C[C@H](C)[C@H](CN(C)Cc2ccc(C(=O)O)cc2)Oc2ccc(NC(=O)Cc3cn(C)c4ccccc34)cc2C1=O,0
C[C@@H]1CCCCO[C@H](CN(C)C(=O)Nc2ccccc2)[C@@H](C)CN([C@H](C)CO)C(=O)c2cc(NC(=O)Nc3ccc4c(c3)OCO4)ccc2O1,0
COCCOC(=O)N1C(=O)[C@@]2(c3cc(C#Cc4ccc(OC)cc4)ccc31)[C@H](c1ccccc1OCCO)N1[C@H](c3ccccc3)[C@H](c3ccccc3)OC(=O)[C@H]1[C@@H]2C(=O)NC[C@H](O)c1ccccc1,0
CCc1ccc(NC(=O)CSc2nc3ccccc3c(=O)n2CCc2ccccc2)cc1,0
CC1=C(C(=O)Nc2cccc(Cl)c2C)C(c2ccc(F)cc2)NC(=S)N1 (stereo unspecified),0
COc1ccccc1-n1c(SCC(=O)Nc2ccccc2C)nc2ccc(I)cc2c1=O,0
COc1ccc([Si](C)(C)[C@H]2[C@H](CCn3cc([C@H](O)c4ccccc4)nn3)O[C@@]3(C(=O)N(Cc4ccc(N5CCC5=O)cc4)c4ccccc43)[C@@H]2C)cc1,0
O=C(CNC(=S)N(Cc1ccccc1)Cc1cccs1)NC1CCCCC1,0
CNC(=O)c1ccc(OC(C)=O)cc1,0
SMILES,U2OS ROS induce
COC(=O)C(CC#Cc1ccc2c(c1)[C@]1(C(=O)N2)[C@H](c2ccccc2OCCO)N2[C@H](c3ccccc3)[C@H](c3ccccc3)OC(=O)[C@H]2[C@@H]1C(=O)N1CCN(c2ncccn2)CC1)C(=O)OC,99.0
COc1ccc(C2=NN(S(C)(=O)=O)C(c3ccccc3OC)C2)cc1 (stereo unspecified),164
C[C@@H]1CN([C@H](C)CO)C(=O)c2cccc(NC(=O)Nc3cccc4ccccc34)c2O[C@H]1CN(C)S(=O)(=O)c1ccccc1,0
CC(=O)Nc1ccccc1NC(=O)c1ccco1,0
Cc1ccc(C=C2C(=O)NC(=O)NC2=O)cc1,0
C[C@@H]1CN([C@@H](C)CO)C(=O)c2cc(NC(=O)Cc3cn(C)c4ccccc34)ccc2O[C@@H]1CN(C)Cc1ccncc1,0
COc1ccc(-c2cc(=O)c3ccccc3o2)cc1,0
Cc1cc2c(cc1S(=O)(=O)N1CCCCC1C)OCC(=O)N2 (stereo unspecified),0
Cc1ccccc1COc1ccc2oc(-c3ccccc3)c(C(=O)O)c2c1,0
Cc1nc(-c2ccccc2)sc1C(=O)C1C(=O)C(=O)N(CCCN2CCOCC2)C1c1ccco1 (stereo unspecified),0
COCCOC(=O)N1C(=O)[C@@]2(c3cc(C#CCC(C(=O)OC)C(=O)OC)ccc31)[C@H](c1ccccc1OCCO)N1[C@H](c3ccccc3)[C@H](c3ccccc3)OC(=O)[C@H]1[C@@H]2C(=O)Nc1nc2ccccc2s1,0
C[C@H]1CN([C@@H](C)CO)C(=O)Cc2cc(NC(=O)c3ccncc3)ccc2O[C@@H]1CN(C)S(=O)(=O)c1ccc(Cl)cc1,0
CCn1c(C(=O)N2CCC(C(=O)NCc3ccc(Cl)cc3)CC2)cc2occc21,0
C=CCN1C(=O)[C@@]2(O[C@@H](CCO)[C@H]([Si](C)(C)c3ccc(OC)cc3)[C@H]2C)c2cc(NC(C)=O)ccc21,106
Cc1ccc(Nc2nc(SCc3ccccc3)nnc2C)cc1,0
Cc1ccc2[nH]c(=O)c3cc(C(=O)NCCN(C)Cc4ccccc4)sc3c2c1,0
C[C@@H]1CN([C@H](C)CO)C(=O)c2cc(NC(=O)Cc3cn(C)c4ccccc34)ccc2O[C@H]1CN(C)Cc1ccc(C(=O)O)cc1,0
CC1NC(=O)C(C#N)=C(SCc2ccccc2)S1 (stereo unspecified),93.3
CC(C)C(C(=O)Nc1ccc(S(=O)(=O)Nc2ncccn2)cc1)N1C(=O)c2ccccc2C1=O (stereo unspecified),0
COc1cccc(S(=O)(=O)N(C)C[C@@H]2Oc3ncc(C#Cc4ccc(OC)c(OC)c4)cc3C(=O)N([C@H](C)CO)C[C@@H]2C)c1,0
COc1cccc(-c2nc(S(=O)(=O)c3ccc(C)cc3)c(N(C)C)o2)c1,0
CC(=O)N(CCc1c(C)[nH]c2ccccc12)C(C(=O)Nc1c(C)cccc1C)c1ccc(Cl)cc1 (stereo unspecified),0
COc1cccc(S(=O)(=O)N(C)C[C@@H]2Oc3ncc(C#Cc4ccc(C(F)(F)F)cc4)cc3C(=O)N([C@H](C)CO)C[C@@H]2C)c1,129
C[C@H](CO)N1C[C@H](C)[C@H](CN(C)S(=O)(=O)c2ccc(Cl)cc2)Oc2ccc(NC(=O)c3ccncc3)cc2CC1=O,102
C=CCNC(=O)[C@H]1[C@@H]2C(=O)O[C@@H](c3ccccc3)[C@@H](c3ccccc3)N2[C@@H](c2ccccc2OCCO)[C@]12C(=O)Nc1ccc(C#Cc3ccc(OC)cc3)cc12,0
O=C(N/C(=C\c1cccnc1)C(=O)N1CCCCC1)c1ccccc1,0
COCCOC(=O)N1C(=O)[C@@]2(c3cc(C#Cc4ccc(OC)cc4)ccc31)[C@H](c1ccccc1OCCO)N1[C@H](c3ccccc3)[C@H](c3ccccc3)OC(=O)[C@H]1[C@@H]2C(N)=O,0
Cc1ccc(S(=O)(=O)Nc2ccc3oc(=O)sc3c2)cc1,0
C[C@@H]1CN([C@@H](C)CO)C(=O)c2cccc(NC(=O)C3CC3)c2O[C@@H]1CN(C)Cc1ccc(Oc2ccccc2)cc1,0
C[C@@H]1CCCCO[C@H](CN(C)C(=O)c2ccncc2)[C@@H](C)CN([C@H](C)CO)C(=O)c2cc(NS(=O)(=O)c3ccc(F)cc3)ccc2O1,0

# Screening data: PubChem, Broad Institute
